Potency data for 40 compounds are collected here from PubChem BioAssay (Tox21).

Records with an inconclusive call do not appear. Entries that show only a call come without a potency. Activity calls are given as the source filed them. Calls come from the whole dose curve.

A short description of this assay: p53 small molecule agonists, cell-based qHTS assay with human liver microsomes (AID 1963577).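 Note: p53 response element beta-lactamase reporter cells with liver microsomes plus NADPH.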 Conditions: HCT-116 p53RE-bla with human liver microsomes, ratio, 16 h; series mostly up to 66 µM. An excerpt:
National Center for Advancing Translational Sciences [NCATS]
Division of Preclinical Innovation [DPI]
U.S. Environmental Protection Agency [EPA]
National Institutes of Environmental Health Sciences [NIEHS]
National Toxicology Program [NTP]
U.S. Food and Drug Administration [FDA]
p53, a tumor suppressor protein, is activated following cellular insult, including DNA damage and other cellular stresses. The activation of p53 regulates cell fate by inducing DNA repair, cell cycle arrest, apoptosis, or cellular senescence. The activation of p53, therefore, is a good indicator of DNA damage and other cellular stresses. […] The activation of the reporter gene under culture conditions can be detected by fluorescence intensity.
Tox21 Assay Protocol Summary:
The p53RE-bla cells were dispensed at 4,000cells/3ul/well in 1536-well black-clear bottom plates. After the assay plates were incubated at 37 C, 5% CO2 incubator for 5 hours, 23 nL of compounds dissolved in DMSO, positive controls or DMSO only was transferred to the assay plate. Following compound addition, 3 uL of human liver microsomes (XenoTech, Kansas City, KS) at final concentration of 0.5 mg/mL and 1uL of Beta-Nicotinamide adenine dinucleotide 2-phosphate (NADPH) at final concentration of 0.5 mg/mL were transferred to the assay plate. The plates were incubated at 37 C for 16 hours. 1 uL of LiveBLAzer detection mixture was added to each well and the plates were incubated at room temperature in the dark for 2 h.
`NS(=O)(=O)c1ccccc1Cl`: the Potency entry is “inactive”.

On to `CC(C)(C)C1CCCCC1O` (stereo not given), for which the Potency result was “inactive”.

Regarding `O=C(OCCOCCO)c1ccccc1Nc1cccc(C(F)(F)F)c1`, the Potency entry is “inactive”.

`Nc1ccc(S(=O)(=O)Nc2ccc(Cl)nn2)cc1`: the Potency entry was “inactive”.

On to `CCc1c(C(=O)O)c(=O)cnn1-c1ccc(Cl)cc1`, for which the Potency result is “inactive”.

`Cc1ccc(S(N)(=O)=O)cc1`: the Potency result was “inactive”.

As for `CCOc1c(N2CCOCC2)cnn(C)c1=O`, the Potency result is “inactive”.

Regarding `N#CCc1cccc(C(F)(F)F)c1`, the Potency result was “inactive”.

As to `CCC(N)(CO)CO`, the Potency result was “inactive”.

For the compound `CC1=CC[C@@]23C[C@@H]1C(C)(C)[C@@H]2CC[C@H]3C`, the Potency result was “inactive”.

As to `C[C@H]1C[C@H](O)c2ccsc2S1(=O)=O`, the Potency result is “inactive”.

Regarding `COC(CC(C)CCCC(C)(C)O)OC` (stereo not given), the Potency result is “inactive”.

Regarding `CC(C)(C)C(=O)OCOP(=O)(COCCn1cnc2c(N)ncnc21)OCOC(=O)C(C)(C)C`, the Potency result was “inactive”.

Consider `CCCCC1CCC(=O)O1` (stereo not given), for which the Potency result was “inactive”.

For `CCC(CC)C(C)CCOC(C)=O` (stereo not given), the Potency entry was “inactive”.

On to `CC(=O)OCCC1CCCCC1`, for which the Potency result is “inactive”.

For the compound `CCCCNc1ccccc1`, the Potency entry is “inactive”.

Regarding `CCCC(C)CCC(C)=O` (stereo not given), the Potency entry is “inactive”.

As for `Cc1c(C)c2c(c(C)c1O)CCC(C)(COc1ccc(CC3SC(=O)NC3=O)cc1)O2` (stereo not given), the Potency result was “inactive”.

For the compound `CCCCN=C(N)N=C(N)N`, the Potency result is “inactive”.

Regarding `CCCC(=O)OCC(COC(=O)CCC)OC(=O)CCC`, the Potency result is “inactive”.

As for `Cc1cc(O)c(Cl)cc1C`, the Potency entry was “inactive”.

As to `ClC/C=C\CCl`, the Potency entry was “inactive”.

As to `O=c1[nH]c(=O)c2cn[nH]c2[nH]1`, the Potency entry is “inactive”.

In the case of `CC(=O)NCc1c(I)c(NC(C)=O)c(I)c(C(=O)O)c1I`, the Potency result was “inactive”.

For `Clc1cc(Cl)c(Cl)c(Cl)c1Cl`, the Potency entry was “inactive”.

Turning to `COc1cc(C(=O)N2CCCCCCC2)cc(OC)c1OC`, the Potency entry was “inactive”.

With `CCC(=O)OCc1ccc(OC)cc1`, the Potency result is “inactive”.

Regarding `O=C1Nc2ccccc2C1=O`, the Potency result was “inactive”.

`N#CCN(CC#N)CCN(CC#N)CC#N`: the Potency result is “inactive”.

Take `CC(C)CNCC(C)C`: the Potency result was “inactive”.

Take `CCOC(OCC)OCC`: the Potency entry is “inactive”.

`CC(N)CN` (stereo not given): the Potency entry is “inactive”.

Consider `N=C(N=C(N)N)N1CCOCC1`, for which the Potency entry is “inactive”.

As for `O=C(O)C1CCC(C(=O)O)CC1` (stereo not given), the Potency entry was “inactive”.

For `CCCO`, the Potency result was “inactive”.

Take `Nc1ncnc2c1ncn2[C@@H]1O[C@H](COP(=O)(O)O)[C@@H](O)[C@H]1O`: the Potency entry was “inactive”.

For the compound `O=C(O)CCc1ccccc1`, the Potency entry was “inactive”.

With `CC(C)C(=O)O`, the Potency result is “inactive”.

In the case of `CCCCCC1CCC(=O)O1` (stereo not given), the Potency result was “inactive”.
